# Data taken from PMC7862700, “An all-to-all approach to the identification of sequence-specific readers for epigenetic DNA modifications on cytosine”.
# Assays:
# Assay in all cases: DAPPL (digital affinity profiling via proximity ligation, sequencing); 10 mM Tris-HCl pH 7.5, 50 mM NaCl, 1 mM DTT, 4% glycerol, room temperature, 30 min; GST-TFs on glutathione beads, 16-mer random dsDNA library, 0.1% formaldehyde crosslink after washing; high values mean tight binding
# [1] = biological target: T1, FEV (Homo sapiens, UniProt Q99581 1-238); settings: protein: recombinant; tags: N-terminal GST; dsDNA, one strand shown
# T1 sequence: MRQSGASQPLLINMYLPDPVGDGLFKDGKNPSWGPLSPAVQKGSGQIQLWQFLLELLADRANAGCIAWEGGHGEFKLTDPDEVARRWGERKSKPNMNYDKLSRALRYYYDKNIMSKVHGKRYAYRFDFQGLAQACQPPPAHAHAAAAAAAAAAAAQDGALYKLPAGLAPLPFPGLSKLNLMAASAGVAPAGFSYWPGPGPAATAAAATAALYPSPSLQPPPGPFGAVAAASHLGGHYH
# How it was run: (§1)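 After expression in yeast as GST fusions, human transcription factors were bound to glutathione beads, DNA-barcoded and mixed with a tag-only sample. The pools were incubated with 200 nmole of a 16-mer random double-stranded DNA library in Tris/NaCl/DTT/glycerol buffer (30 min, room temperature), washed and crosslinked with 0.1% formaldehyde. Proximity ligation with BsaI/T4 ligase ran for 1 h at 37 °C, before PCR amplification and sequencing on an Illumina NextSeq500. Binding signal is a hexamer's read frequency for a factor divided by its frequency for the tag-only sample.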
# [2] = biological target: ETV5 (Homo sapiens, UniProt P41161 1-510); settings: protein: recombinant; tags: N-terminal GST; dsDNA, one strand shown
# ETV5, sequence (P41161 whole entry): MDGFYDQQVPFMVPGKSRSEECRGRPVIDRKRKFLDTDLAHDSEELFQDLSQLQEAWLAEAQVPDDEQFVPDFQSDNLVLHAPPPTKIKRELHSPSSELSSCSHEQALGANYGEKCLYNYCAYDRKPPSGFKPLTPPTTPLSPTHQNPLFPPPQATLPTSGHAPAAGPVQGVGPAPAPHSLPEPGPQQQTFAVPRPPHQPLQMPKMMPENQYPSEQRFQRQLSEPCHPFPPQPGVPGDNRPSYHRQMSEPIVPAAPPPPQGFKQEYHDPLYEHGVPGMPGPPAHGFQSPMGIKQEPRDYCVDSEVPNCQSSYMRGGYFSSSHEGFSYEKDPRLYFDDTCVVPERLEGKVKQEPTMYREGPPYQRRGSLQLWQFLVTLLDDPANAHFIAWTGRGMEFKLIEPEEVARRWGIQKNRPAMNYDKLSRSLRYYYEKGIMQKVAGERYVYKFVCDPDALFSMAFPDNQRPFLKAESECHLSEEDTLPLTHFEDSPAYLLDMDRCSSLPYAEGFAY
# How it was run: as §1
# [3] = biological target: HSF1 (Homo sapiens, UniProt Q00613 1-529); settings: protein: recombinant; tags: N-terminal GST; chain copies: 3; dsDNA, one strand shown
# HSF1, sequence (Q00613 whole entry): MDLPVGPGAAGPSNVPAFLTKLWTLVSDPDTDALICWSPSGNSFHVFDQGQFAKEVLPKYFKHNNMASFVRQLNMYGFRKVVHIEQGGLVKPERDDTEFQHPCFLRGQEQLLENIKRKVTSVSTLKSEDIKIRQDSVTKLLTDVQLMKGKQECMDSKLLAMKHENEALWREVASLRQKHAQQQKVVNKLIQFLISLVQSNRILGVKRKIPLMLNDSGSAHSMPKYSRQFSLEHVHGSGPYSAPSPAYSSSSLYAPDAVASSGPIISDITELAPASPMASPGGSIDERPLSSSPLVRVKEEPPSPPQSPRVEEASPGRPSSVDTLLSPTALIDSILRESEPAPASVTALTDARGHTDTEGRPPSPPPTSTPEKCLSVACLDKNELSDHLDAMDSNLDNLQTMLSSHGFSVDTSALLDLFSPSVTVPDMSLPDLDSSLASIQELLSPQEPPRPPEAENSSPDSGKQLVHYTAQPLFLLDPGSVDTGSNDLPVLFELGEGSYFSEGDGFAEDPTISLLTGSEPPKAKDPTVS
# How it was run: as §1
# [4] = biological target: T2, SPIC (Homo sapiens, UniProt Q8N5J4 1-248); settings: protein: recombinant; tags: N-terminal GST; dsDNA, one strand shown
# T2 sequence: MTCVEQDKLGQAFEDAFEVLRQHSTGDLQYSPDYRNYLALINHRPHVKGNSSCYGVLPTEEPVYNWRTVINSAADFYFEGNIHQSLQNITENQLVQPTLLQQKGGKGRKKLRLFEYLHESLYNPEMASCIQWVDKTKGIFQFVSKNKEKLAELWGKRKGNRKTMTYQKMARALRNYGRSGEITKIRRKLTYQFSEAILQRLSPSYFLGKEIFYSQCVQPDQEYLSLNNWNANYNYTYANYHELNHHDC
# How it was run: as §1
# [5] = biological target: ELF4 (Homo sapiens, UniProt Q99607 1-663); settings: protein: recombinant; tags: N-terminal GST; dsDNA, one strand shown
# ELF4, sequence (Q99607 whole entry): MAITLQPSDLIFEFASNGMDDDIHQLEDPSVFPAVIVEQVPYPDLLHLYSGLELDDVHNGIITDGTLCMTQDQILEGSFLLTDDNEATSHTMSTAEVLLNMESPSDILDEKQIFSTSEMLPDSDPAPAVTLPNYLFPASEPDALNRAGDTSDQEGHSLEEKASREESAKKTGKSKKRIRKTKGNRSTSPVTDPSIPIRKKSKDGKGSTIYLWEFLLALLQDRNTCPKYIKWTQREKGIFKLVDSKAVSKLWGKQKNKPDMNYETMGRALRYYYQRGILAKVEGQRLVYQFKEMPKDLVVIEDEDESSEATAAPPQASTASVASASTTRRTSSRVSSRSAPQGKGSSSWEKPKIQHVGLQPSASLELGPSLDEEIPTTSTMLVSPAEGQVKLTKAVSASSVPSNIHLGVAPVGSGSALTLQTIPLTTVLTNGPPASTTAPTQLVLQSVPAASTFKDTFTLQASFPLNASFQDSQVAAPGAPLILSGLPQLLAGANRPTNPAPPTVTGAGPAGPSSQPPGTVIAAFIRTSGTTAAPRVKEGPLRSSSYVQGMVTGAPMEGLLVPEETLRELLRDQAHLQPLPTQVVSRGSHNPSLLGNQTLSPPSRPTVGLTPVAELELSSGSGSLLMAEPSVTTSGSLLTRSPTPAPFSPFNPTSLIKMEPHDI
# How it was run: as §1
# [6] = biological target: T3, ELK4 (Homo sapiens, UniProt P28324-2 1-405); settings: protein: recombinant; tags: N-terminal GST; dsDNA, one strand shown
# T3 sequence: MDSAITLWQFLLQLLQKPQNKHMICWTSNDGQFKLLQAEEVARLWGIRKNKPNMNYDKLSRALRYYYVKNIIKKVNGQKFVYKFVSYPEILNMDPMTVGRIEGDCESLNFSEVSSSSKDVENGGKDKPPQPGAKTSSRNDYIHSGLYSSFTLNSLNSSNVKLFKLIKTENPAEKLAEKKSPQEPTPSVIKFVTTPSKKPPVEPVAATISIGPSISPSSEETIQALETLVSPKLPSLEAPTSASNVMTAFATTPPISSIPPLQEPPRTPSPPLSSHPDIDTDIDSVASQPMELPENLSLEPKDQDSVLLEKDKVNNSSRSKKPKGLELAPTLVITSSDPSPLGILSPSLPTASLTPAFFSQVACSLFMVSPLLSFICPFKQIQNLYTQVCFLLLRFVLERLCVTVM
# How it was run: as §1
# [7] = biological target: T4, ETV2 (Homo sapiens, UniProt O00321 1-342); settings: protein: recombinant; tags: N-terminal GST; dsDNA, one strand shown
# T4 sequence: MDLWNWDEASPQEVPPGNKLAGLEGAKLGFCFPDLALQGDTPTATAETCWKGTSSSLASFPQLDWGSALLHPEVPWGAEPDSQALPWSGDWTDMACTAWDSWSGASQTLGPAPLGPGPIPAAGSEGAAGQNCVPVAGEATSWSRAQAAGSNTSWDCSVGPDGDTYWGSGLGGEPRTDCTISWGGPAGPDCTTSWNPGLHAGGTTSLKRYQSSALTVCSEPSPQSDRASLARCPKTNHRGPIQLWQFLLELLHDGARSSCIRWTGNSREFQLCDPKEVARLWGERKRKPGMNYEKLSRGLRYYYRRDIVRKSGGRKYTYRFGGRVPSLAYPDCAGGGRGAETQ
# How it was run: as §1
# [8] = biological target: T5, ELF3 (Homo sapiens, UniProt P78545 1-371); settings: protein: recombinant; tags: N-terminal GST; dsDNA, one strand shown
# T5 sequence: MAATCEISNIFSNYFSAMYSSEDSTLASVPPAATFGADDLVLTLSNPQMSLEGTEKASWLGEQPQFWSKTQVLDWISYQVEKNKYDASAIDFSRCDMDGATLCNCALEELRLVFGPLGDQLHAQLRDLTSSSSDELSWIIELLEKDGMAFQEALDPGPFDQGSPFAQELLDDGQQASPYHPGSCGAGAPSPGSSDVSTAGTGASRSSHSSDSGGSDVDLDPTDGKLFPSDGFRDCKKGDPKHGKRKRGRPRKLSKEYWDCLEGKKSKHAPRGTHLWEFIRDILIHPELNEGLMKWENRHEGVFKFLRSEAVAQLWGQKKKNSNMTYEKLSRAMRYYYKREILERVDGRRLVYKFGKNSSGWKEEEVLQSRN
# How it was run: as §1
# [9] = biological target: CRX (Homo sapiens, UniProt O43186 1-299); settings: protein: recombinant; tags: N-terminal GST; dsDNA, one strand shown
# CRX, sequence (O43186 whole entry): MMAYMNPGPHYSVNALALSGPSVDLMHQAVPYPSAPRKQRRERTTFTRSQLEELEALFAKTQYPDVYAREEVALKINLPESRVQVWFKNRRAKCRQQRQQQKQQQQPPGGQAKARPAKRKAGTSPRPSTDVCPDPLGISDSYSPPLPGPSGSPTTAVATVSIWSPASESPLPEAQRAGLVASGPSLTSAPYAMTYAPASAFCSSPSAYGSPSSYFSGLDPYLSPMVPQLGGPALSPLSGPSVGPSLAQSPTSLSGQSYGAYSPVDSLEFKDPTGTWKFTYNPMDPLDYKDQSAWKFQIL
# How it was run: as §1
# [10] = biological target: ETV1 (Homo sapiens, UniProt P50549 1-477); settings: protein: recombinant; tags: N-terminal GST; dsDNA, one strand shown
# ETV1, sequence (P50549 whole entry): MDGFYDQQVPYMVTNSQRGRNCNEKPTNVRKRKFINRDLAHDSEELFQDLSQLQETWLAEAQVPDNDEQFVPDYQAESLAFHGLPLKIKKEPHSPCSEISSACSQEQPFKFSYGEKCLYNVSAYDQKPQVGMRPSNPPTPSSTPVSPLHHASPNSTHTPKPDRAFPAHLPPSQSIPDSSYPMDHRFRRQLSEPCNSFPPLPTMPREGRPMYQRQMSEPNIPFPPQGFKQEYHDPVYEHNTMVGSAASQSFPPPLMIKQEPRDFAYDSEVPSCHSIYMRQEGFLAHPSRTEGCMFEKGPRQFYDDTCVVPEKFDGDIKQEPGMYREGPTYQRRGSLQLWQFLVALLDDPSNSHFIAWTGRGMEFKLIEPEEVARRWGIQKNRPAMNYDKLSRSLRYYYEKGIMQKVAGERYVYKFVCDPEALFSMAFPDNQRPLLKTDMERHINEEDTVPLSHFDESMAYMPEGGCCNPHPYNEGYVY
# How it was run: as §1
sequence,measurement,setting,value
AAGTCT,binding signal,[1],"1.07 fold enrichment (6-mer frequency, TF over GST control)"
same,binding signal,[2],"1.12 fold enrichment (6-mer frequency, TF over GST control)"
same,binding signal,[3],"1.25 fold enrichment (6-mer frequency, TF over GST control)"
same,binding signal,[4],"1.04 fold enrichment (6-mer frequency, TF over GST control)"
same,binding signal,[5],"1.06 fold enrichment (6-mer frequency, TF over GST control)"
same,binding signal,[6],"1.13 fold enrichment (6-mer frequency, TF over GST control)"
same,binding signal,[7],"1.06 fold enrichment (6-mer frequency, TF over GST control)"
same,binding signal,[8],"1.13 fold enrichment (6-mer frequency, TF over GST control)"
same,binding signal,[9],"1.28 fold enrichment (6-mer frequency, TF over GST control)"
same,binding signal,[10],"1.09 fold enrichment (6-mer frequency, TF over GST control)"
